From the supplement of paper PMC11732987, “Enantioselective OTUD7B fragment discovery through chemoproteomics screening and high-throughput optimisation” (Communications Chemistry, 2025)

How the values were obtained:
Test in all cases: log2 ratio of Biotin-Ahx-Ub-VS probe labelling (compound/DMSO); higher = less target engagement, active = hit call of the paper (q ≤ 0.05, log2 ratio ≤ -1)
Conditions in all cases: treatment time: 3 h
[1] = compound: CCC1N(CCc2sccc12)C(=O)CCl
In short: (§1)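 HEK293T lysate (495 µg per sample, in Tris/CHAPS/IGEPAL buffer with protease inhibitors) was exposed in triplicate to compound at 50 or 200 µM, or to DMSO, for 3 h, then to Biotin-Ahx-Ub-VS (0.5 µM final) for 1 h. The labelled DUBs were enriched on NeutrAvidin, digested with LysC and trypsin, and analysed by diaPASEF LC-MS/MS. Average base-two log ratios of compound over DMSO came from median-normalised label-free quantities by unpaired t-test. Only proteins with at least 2 unique peptides were used.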

[2] = compound: CN1c2ccccc2C(CS1(=O)=O)NC(=O)CCl
In short: as §1

[3] = compound: Cl.ClCC(=O)N1CCc2ncncc2C1
In short: as §1

[4] = compound: Cl.Cn1ncc2C(CCCc12)NC(=O)CCl
In short: as §1

[5] = compound: ClCC(=O)NC1CCOc2ccccc12
In short: as §1

[6] = compound: ClCC(=O)NC1CCCc2ccccc12
In short: (§2)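 In triplicate, 495 µg portions of HEK293T lysate in Tris/CHAPS/IGEPAL buffer with protease inhibitors received compound across a concentration series or vehicle for 3 h, followed by 1 h with 0.5 µM final Biotin-Ahx-Ub-VS. After NeutrAvidin enrichment and LysC/trypsin digestion, the labelled deubiquitinases were measured by diaPASEF LC-MS/MS and quantified label-free in Spectronaut with global-median normalisation. Each value is an average compound-to-vehicle ratio from an unpaired t-test, expressed as log2 and restricted to proteins having two or more unique peptides.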

[7] = compound: ClCC(=O)N[C@@H]1CCCc2ccccc12
In short: as §2

[8] = compound: ClCC(=O)N[C@H]1CCCc2ccccc12
In short: as §2

[9] = compound: CCC1N(CCc2cc(OC)c(Cl)cc12)C(=O)CCl
In short: as §1

[10] = compound: CCCC1N(CCc2cc(OC)c(OC)cc12)C(=O)CCl
In short: as §1

[11] = compound: CN(Cc1cccc(Br)c1)C(=O)CCl
In short: as §1

[12] = compound: CN(Cc1cccc(OCc2ccccc2C)c1)C(=O)CCl
In short: as §1

[13] = compound: CN(Cc1ccccc1)C(=O)CCl
In short: as §1

[14] = compound: COc1ccc(CN(C)C(=O)CCl)cc1
In short: as §1

[15] = compound: COc1cccc(CN(CCCc2ccccc2)C(=O)CCl)c1
In short: as §1

[16] = compound: ClCC(=O)N1CCc2cc(Cl)c(Cl)cc2C1
In short: as §1

[17] = compound: ClCC(=O)N1CCc2nc(ncc2C1)-c1ccccc1
In short: as §1

[18] = compound: ClCC(=O)N1CCc2nocc2C1
In short: as §1

[19] = compound: ClCC(=O)N1CCc2scc(Br)c2C1
In short: as §1

[20] = compound: ClCC(=O)NC(C1CCCC1)c1cccs1
In short: as §1

Measured: log2 ratio of Biotin-Ahx-Ub-VS probe labelling

OTUD7B (UniProt Q6GQQ9)
Chain of UniProt Q6GQQ9 (Q6GQQ9 whole entry): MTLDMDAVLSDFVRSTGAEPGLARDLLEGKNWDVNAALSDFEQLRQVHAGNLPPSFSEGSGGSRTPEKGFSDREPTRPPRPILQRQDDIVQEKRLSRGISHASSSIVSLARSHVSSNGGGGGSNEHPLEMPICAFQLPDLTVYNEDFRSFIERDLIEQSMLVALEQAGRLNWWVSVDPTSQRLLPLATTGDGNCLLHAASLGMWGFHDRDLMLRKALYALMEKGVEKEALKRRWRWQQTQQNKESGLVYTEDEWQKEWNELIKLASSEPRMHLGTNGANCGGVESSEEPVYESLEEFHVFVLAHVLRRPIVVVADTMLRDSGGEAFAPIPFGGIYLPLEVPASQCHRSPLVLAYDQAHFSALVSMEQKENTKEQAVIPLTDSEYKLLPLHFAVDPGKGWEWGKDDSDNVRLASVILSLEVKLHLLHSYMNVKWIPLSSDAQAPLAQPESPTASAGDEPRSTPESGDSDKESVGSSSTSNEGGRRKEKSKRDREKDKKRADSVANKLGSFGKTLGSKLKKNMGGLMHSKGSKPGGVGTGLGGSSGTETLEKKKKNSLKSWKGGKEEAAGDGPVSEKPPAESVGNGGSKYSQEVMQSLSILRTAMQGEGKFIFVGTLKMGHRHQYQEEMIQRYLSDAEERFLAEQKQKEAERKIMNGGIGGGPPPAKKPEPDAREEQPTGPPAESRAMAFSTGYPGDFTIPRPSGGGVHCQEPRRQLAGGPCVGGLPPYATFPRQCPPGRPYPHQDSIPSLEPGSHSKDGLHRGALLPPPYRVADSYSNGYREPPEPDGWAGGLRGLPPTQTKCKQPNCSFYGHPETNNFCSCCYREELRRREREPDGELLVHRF
inactive: [1]; compound concentration: 50uM -0.4 | [1]; compound concentration: 200uM -0.926 | [3]; compound concentration: 50uM -0.537 | [6]; compound concentration: 0.78uM -0.175 | [6]; compound concentration: 1.56uM -0.207 | [6]; compound concentration: 3.13uM -0.537 | [6]; compound concentration: 6.25uM -0.893 | [7]; compound concentration: 0.78uM -0.133 | [7]; compound concentration: 1.56uM -0.0966 | [7]; compound concentration: 3.13uM -0.116 | [7]; compound concentration: 6.25uM -0.27 | [7]; compound concentration: 12.5uM -0.226 | [7]; compound concentration: 25uM -0.495 | [8]; compound concentration: 0.78uM -0.224 | [8]; compound concentration: 1.56uM -0.562 | [8]; compound concentration: 3.13uM -0.851 | [9]; compound concentration: 50uM -0.0276 | [9]; compound concentration: 200uM -0.501 | [10]; compound concentration: 50uM -0.433 | [10]; compound concentration: 200uM -0.824 | [11]; compound concentration: 50uM -0.428 | [12]; compound concentration: 50uM -0.878 | [13]; compound concentration: 50uM -0.664 | [14]; compound concentration: 50uM -0.435 | [14]; compound concentration: 200uM -0.811 | [15]; compound concentration: 50uM -0.145 | [15]; compound concentration: 200uM -0.385 | [16]; compound concentration: 50uM -0.244 | [17]; compound concentration: 50uM -0.213 | [19]; compound concentration: 50uM -0.654 | [20]; compound concentration: 50uM -0.987
active: [2]; compound concentration: 50uM -1.97 | [2]; compound concentration: 200uM -4.51 | [3]; compound concentration: 200uM -1.65 | [4]; compound concentration: 50uM -4.9 | [4]; compound concentration: 200uM -5.48 | [5]; compound concentration: 50uM -2.66 | [5]; compound concentration: 200uM -4.52 | [6]; compound concentration: 12.5uM -1.66 | [6]; compound concentration: 25uM -2.4 | [6]; compound concentration: 50uM -3.12 | [6]; compound concentration: 100uM -3.17 | [6]; compound concentration: 200uM -3.5 | [7]; compound concentration: 50uM -1.03 | [7]; compound concentration: 100uM -1.55 | [7]; compound concentration: 200uM -2.65 | [8]; compound concentration: 6.25uM -1.39 | [8]; compound concentration: 12.5uM -2.2 | [8]; compound concentration: 25uM -3.03 | [8]; compound concentration: 50uM -3.18 | [8]; compound concentration: 100uM -3.43 | [8]; compound concentration: 200uM -3.45 | [11]; compound concentration: 200uM -1.07 | [12]; compound concentration: 200uM -2.2 | [13]; compound concentration: 200uM -1.45 | [16]; compound concentration: 200uM -1.67 | [17]; compound concentration: 200uM -1.67 | [18]; compound concentration: 50uM -1.21 | [18]; compound concentration: 200uM -3.03 | [19]; compound concentration: 200uM -2.61 | [20]; compound concentration: 200uM -2.95

UniProt Q9P2H5
Chain of UniProt Q9P2H5 (Q9P2H5 whole entry): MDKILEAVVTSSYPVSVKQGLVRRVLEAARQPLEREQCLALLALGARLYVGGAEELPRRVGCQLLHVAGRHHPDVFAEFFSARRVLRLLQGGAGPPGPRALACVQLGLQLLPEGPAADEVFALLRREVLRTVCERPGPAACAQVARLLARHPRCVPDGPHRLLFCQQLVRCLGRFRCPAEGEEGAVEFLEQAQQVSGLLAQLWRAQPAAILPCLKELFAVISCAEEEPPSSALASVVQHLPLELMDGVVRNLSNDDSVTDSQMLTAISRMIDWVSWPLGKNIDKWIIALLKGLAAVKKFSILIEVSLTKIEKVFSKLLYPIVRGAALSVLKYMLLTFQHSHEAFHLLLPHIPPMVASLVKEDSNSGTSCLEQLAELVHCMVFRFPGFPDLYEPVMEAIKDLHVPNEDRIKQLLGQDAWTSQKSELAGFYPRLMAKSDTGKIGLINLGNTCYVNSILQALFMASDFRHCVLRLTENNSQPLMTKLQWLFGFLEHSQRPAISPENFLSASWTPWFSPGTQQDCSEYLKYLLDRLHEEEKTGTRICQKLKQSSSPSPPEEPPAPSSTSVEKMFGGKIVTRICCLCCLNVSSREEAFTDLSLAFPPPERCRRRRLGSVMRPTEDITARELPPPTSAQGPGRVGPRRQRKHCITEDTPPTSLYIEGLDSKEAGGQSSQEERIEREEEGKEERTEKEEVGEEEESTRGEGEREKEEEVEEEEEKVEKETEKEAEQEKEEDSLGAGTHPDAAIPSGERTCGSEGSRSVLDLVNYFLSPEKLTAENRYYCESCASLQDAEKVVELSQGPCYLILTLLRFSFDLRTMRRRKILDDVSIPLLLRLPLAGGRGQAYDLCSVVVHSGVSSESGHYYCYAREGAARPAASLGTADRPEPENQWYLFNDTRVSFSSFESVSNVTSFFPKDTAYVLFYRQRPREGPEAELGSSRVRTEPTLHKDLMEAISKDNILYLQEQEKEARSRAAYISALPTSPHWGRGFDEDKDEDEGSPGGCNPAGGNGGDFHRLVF
inactive: [1]; compound concentration: 50uM -0.0377 | [1]; compound concentration: 200uM 0.00874 | [2]; compound concentration: 50uM -0.392 | [2]; compound concentration: 200uM -0.0291 | [3]; compound concentration: 50uM -0.175 | [3]; compound concentration: 200uM -0.43 | [4]; compound concentration: 50uM 0.0391 | [4]; compound concentration: 200uM 0.177 | [5]; compound concentration: 50uM -0.286 | [5]; compound concentration: 200uM -0.188 | [6]; compound concentration: 0.78uM -0.0934 | [6]; compound concentration: 1.56uM -0.117 | [6]; compound concentration: 3.13uM -0.133 | [6]; compound concentration: 6.25uM -0.0237 | [6]; compound concentration: 12.5uM -0.00833 | [6]; compound concentration: 25uM -0.293 | [6]; compound concentration: 50uM -0.0682 | [6]; compound concentration: 100uM -0.133 | [6]; compound concentration: 200uM -0.168 | [7]; compound concentration: 0.78uM -0.164 | [7]; compound concentration: 1.56uM -0.0308 | [7]; compound concentration: 3.13uM -0.0316 | [7]; compound concentration: 6.25uM -0.151 | [7]; compound concentration: 12.5uM -0.2 | [7]; compound concentration: 25uM -0.0579 | [7]; compound concentration: 50uM 0.05 | [7]; compound concentration: 100uM -0.00994 | [7]; compound concentration: 200uM -0.0974 | [8]; compound concentration: 0.78uM 0.0582 | [8]; compound concentration: 1.56uM -0.146 | [8]; compound concentration: 3.13uM -0.121 | [8]; compound concentration: 6.25uM -0.0964 | [8]; compound concentration: 12.5uM -0.172 | [8]; compound concentration: 25uM -0.164 | [8]; compound concentration: 50uM -0.0898 | [8]; compound concentration: 100uM -0.0993 | [8]; compound concentration: 200uM 0.0345 | [9]; compound concentration: 50uM 0.132 | [9]; compound concentration: 200uM -0.452 | [10]; compound concentration: 50uM -0.52 | [10]; compound concentration: 200uM -0.532 | [11]; compound concentration: 50uM 0.0586 | [11]; compound concentration: 200uM -0.355 | [12]; compound concentration: 50uM -0.626 | [12]; compound concentration: 200uM -0.327 | [13]; compound concentration: 50uM -0.0969 | [13]; compound concentration: 200uM -0.154 | [14]; compound concentration: 50uM -0.301 | [14]; compound concentration: 200uM -0.182 | [15]; compound concentration: 50uM -0.114 | [15]; compound concentration: 200uM -0.29 | [16]; compound concentration: 50uM -0.263 | [16]; compound concentration: 200uM -0.82 | [17]; compound concentration: 50uM 0.133 | [17]; compound concentration: 200uM -0.449 | [18]; compound concentration: 50uM -0.415 | [18]; compound concentration: 200uM -0.273 | [19]; compound concentration: 50uM -0.192 | [19]; compound concentration: 200uM -0.595 | [20]; compound concentration: 50uM 0.156 | [20]; compound concentration: 200uM 0.0366

PRPF8 (UniProt Q6P2Q9)
inactive: [1]; compound concentration: 50uM -0.0394 | [1]; compound concentration: 200uM -0.112 | [2]; compound concentration: 50uM -0.0921 | [2]; compound concentration: 200uM -0.054 | [3]; compound concentration: 50uM 0.0381 | [3]; compound concentration: 200uM -0.119 | [4]; compound concentration: 50uM 0.0788 | [4]; compound concentration: 200uM 0.0562 | [5]; compound concentration: 50uM 0.0594 | [5]; compound concentration: 200uM -0.157 | [6]; compound concentration: 0.78uM -0.034 | [6]; compound concentration: 1.56uM -0.0309 | [6]; compound concentration: 3.13uM -0.104 | [6]; compound concentration: 6.25uM -0.01 | [6]; compound concentration: 12.5uM -0.0322 | [6]; compound concentration: 25uM -0.101 | [6]; compound concentration: 50uM -0.0882 | [6]; compound concentration: 100uM -0.0511 | [6]; compound concentration: 200uM -0.0422 | [7]; compound concentration: 0.78uM -0.0504 | [7]; compound concentration: 1.56uM -0.022 | [7]; compound concentration: 3.13uM -0.0939 | [7]; compound concentration: 6.25uM -0.0748 | [7]; compound concentration: 12.5uM -0.0604 | [7]; compound concentration: 25uM -0.0428 | [7]; compound concentration: 50uM -0.086 | [7]; compound concentration: 100uM -0.0702 | [7]; compound concentration: 200uM -0.137 | [8]; compound concentration: 0.78uM -0.0339 | [8]; compound concentration: 1.56uM -0.0293
